Records with an inconclusive call do not appear. Entries that show only a call come without a potency. The source made the active and inactive calls. Unless noted, the call rests on the fitted dose curve; in most records, active means well fitted cell-killing curve with a large enough effect in the repeat runs; inconclusive means weak or mixed curves, or effect the other way; inactive means no such curve, though single readings can be large or run the other way.
Further: nearly all actives have a fitted effect of over 50% in size.
Potency means the concentration at half of the fitted maximal effect.

One assay is described as follows: qHTS assay to identify small molecule agonists of the endoplasmic reticulum stress response signaling pathway - cell viability counter screen (AID 1159517; calls by dose curve). The conditions noted are these: ESRE-bla HeLa viability, CellTiter-Glo luminescence, 5 h; series mostly up to 61 µM. The method, boiled down: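 Counter-screen wells were identical to the reporter wells. Cells were plated at 1,500 per well and dosed for 5 hr, then read for luminescence 30 min after CellTiter-Glo addition.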
A general note: In qHTS, concentration-response curves come from the screen itself.
Consider `COc1cc(NC(C)CCCN)c2ncccc2c1` (configuration not stated), for which the Potency entry was “inactive”. Same read-out and setting: to `COc1cc(S(=O)(=O)Nc2ccccc2)c(OC)cc1N` belongs “inactive”; to `CC(C)(C)S`, “inactive”.

As to `NC(=O)CCCCC(N)=O`, the Potency result was “inactive”. The same measure, in the same setting: to `CC(O)Cn1cnc2c1c(=O)n(C)c(=O)n2C` (configuration not stated) belongs “inactive”; to `O=C(O)CN1C(=O)c2cccc3cccc(c23)C1=O`, “inactive”; to `CCCc1nc2c(C)cc(-c3nc4ccccc4n3C)cc2n1Cc1ccc(-c2ccccc2C(=O)O)cc1`, “inactive”. Still for that read-out and setting: to `FC(F)(F)C(F)(F)C(F)(F)C(F)(F)CCI` belongs “inactive”; to `COc1ccc2nc(S(=O)Cc3ncc(C)c(OC)c3C)[nH]c2c1` (configuration not stated), “inactive”. Same read-out and setting: the entry for `CNS(=O)(=O)c1cc(C(=O)N2CCC(CCN3C4CCC3CC(n3c(C)nc5ccccc53)C4)(c3cccc(F)c3)CC2)c(Cl)cc1F` (configuration not stated) is “inactive”; for `COC(=O)CC(C(C)=O)C(=O)OC` (configuration not stated) it is “inactive”. On to `CC1CCC(C(C)CS)CC1S` (configuration not stated), for which the Potency was 19.5 µM (active). The same measure, in the same setting: to `CCCCCCCC(=O)OCCCCCC` belongs “inactive”; to `COc1ccc(C)cc1`, “inactive”; to `Cc1cc(CCC(=O)OCCOCCOCCOC(=O)CCc2cc(C)c(O)c(C(C)(C)C)c2)cc(C(C)(C)C)c1O`, “inactive”.

Consider `COc1ccc(-n2nc(C(F)F)cc2-c2ccc(S(C)=O)cc2)cc1` (configuration not stated), for which the Potency entry is “inactive”. Still for that read-out and setting: the entry for `COC(=O)c1sccc1S(N)(=O)=O` is “inactive”; for `Nc1ccc(N=Nc2ccc(N)cc2)cc1` it is “inactive”. On the same count and under the same terms, the entry for `CNc1c2c(nn1C)CCCC2` is “inactive”.

The next assay in a line: qHTS assay to identify small molecule antagonists of the retinoid-related orphan receptor gamma (ROR-gamma) signaling pathway - cell viability counter screen (AID 1159520). The following applies: Tet-on RORgamma CHO cells viability, ATP luminescence, 16 h; series mostly up to 92.4 µM. The method, boiled down: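 Tet-on ROR gamma CHO cells were given compounds for 2 hr, then doxycycline hyclate at 1 uM final, and incubated 16 hr at 37 C. Viability was measured as ATP content by CellTiter-Glo luminescence.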
With `Cc1cn([C@H]2C[C@H](F)[C@@H](CO)O2)c(=O)[nH]c1=O`, the Potency entry is “inactive”. Consider `COc1cc(NC(C)CCCN)c2ncccc2c1` (configuration not stated), for which the Potency entry was “inactive”. On to `CN1CCCN(C(c2ccccc2)c2ccc(Cl)cc2)CC1` (configuration not stated), for which the Potency result was “inactive”. Same read-out and setting: the entry for `COc1cc(S(=O)(=O)Nc2ccccc2)c(OC)cc1N` is “inactive”; for `CC(C)(C)S` it is “inactive”; for `COc1ccc(/C=C/C(=O)c2ccc(OC)cc2OC)cc1` it is “inactive”.

Turning to `CCNc1nc(N)nc(Cl)n1`, the Potency result was “inactive”. The same measure, in the same setting: the entry for `Cc1cccc2sc(N)nc12` is “inactive”.

In the case of `CC(O)Cn1cnc2c1c(=O)n(C)c(=O)n2C` (configuration not stated), the Potency entry is “inactive”.

Turning to `O=C(O)CN1C(=O)c2cccc3cccc(c23)C1=O`, the Potency result was “inactive”. Same read-out and setting: to `CCCc1nc2c(C)cc(-c3nc4ccccc4n3C)cc2n1Cc1ccc(-c2ccccc2C(=O)O)cc1` belongs “inactive”; to `FC(F)(F)C(F)(F)C(F)(F)C(F)(F)CCI`, “inactive”. On the same count and under the same terms, to `CCN(Cc1cccc(S(=O)(=O)O)c1)c1ccc(C(=C2C=CC(=[N+](CC)Cc3cccc(S(=O)(=O)O)c3)C=C2)c2ccccc2S(=O)(=O)[O-])cc1` belongs 9.72 µM (active). Still for that read-out and setting: to `CCN(CC)C(=O)/C(C#N)=C/c1cc(O)c(O)c([N+](=O)[O-])c1` belongs “inactive”; to `CNS(=O)(=O)c1cc(C(=O)N2CCC(CCN3C4CCC3CC(n3c(C)nc5ccccc53)C4)(c3cccc(F)c3)CC2)c(Cl)cc1F` (configuration not stated), “inactive”. `COC(=O)CC(C(C)=O)C(=O)OC` (configuration not stated): the Potency result was “inactive”.

For the compound `CC1CCC(C(C)CS)CC1S` (configuration not stated), the Potency entry was “inactive”. The same measure, in the same setting: to `CCCCCCCC(=O)OCCCCCC` belongs “inactive”. On the same count and under the same terms, to `CC(C)CC(O)CC(C)C` belongs “inactive”; to `COc1ccc(C)cc1`, “inactive”. Still for that read-out and setting: the entry for `Nc1ccn([C@H]2CS[C@@H](CO)O2)c(=O)n1` is “inactive”; for `Cc1cc(CCC(=O)OCCOCCOCCOC(=O)CCc2cc(C)c(O)c(C(C)(C)C)c2)cc(C(C)(C)C)c1O` it is “inactive”; for `COc1ccc(-n2nc(C(F)F)cc2-c2ccc(S(C)=O)cc2)cc1` (configuration not stated) it is “inactive”. For `O=C(O)c1cc(Cl)cc(Cl)c1O`, the Potency result is “inactive”. On the same count and under the same terms, to `CC(C)C(=O)OCCOc1ccccc1` belongs “inactive”; to `COC(=O)c1sccc1S(N)(=O)=O`, “inactive”; to `c1ccc(CCCc2ccncc2)cc1`, “inactive”. For `Nc1ccc(NC(=O)c2ccc(N)cc2)cc1`, the Potency entry was “inactive”. The same measure, in the same setting: to `CC[C@@H](CO)NCCN[C@@H](CC)CO` belongs “inactive”; to `O=C(c1ccccc1)c1ccc(O)cc1`, “inactive”; to `CCN(Cc1cccc(S(=O)(=O)O)c1)c1ccc(C(=C2C=CC(=[N+](CC)Cc3cccc(S(=O)(=O)O)c3)C=C2)c2ccc(O)cc2S(=O)(=O)[O-])cc1`, 10.5 µM (active). The same measure, in the same setting: to `Nc1ccc(N=Nc2ccc(N)cc2)cc1` belongs “inactive”; to `CNc1c2c(nn1C)CCCC2`, “inactive”.
